Data: the supplement of paper PMC12632987

T1: USP38, Q8NB14
T1 chain: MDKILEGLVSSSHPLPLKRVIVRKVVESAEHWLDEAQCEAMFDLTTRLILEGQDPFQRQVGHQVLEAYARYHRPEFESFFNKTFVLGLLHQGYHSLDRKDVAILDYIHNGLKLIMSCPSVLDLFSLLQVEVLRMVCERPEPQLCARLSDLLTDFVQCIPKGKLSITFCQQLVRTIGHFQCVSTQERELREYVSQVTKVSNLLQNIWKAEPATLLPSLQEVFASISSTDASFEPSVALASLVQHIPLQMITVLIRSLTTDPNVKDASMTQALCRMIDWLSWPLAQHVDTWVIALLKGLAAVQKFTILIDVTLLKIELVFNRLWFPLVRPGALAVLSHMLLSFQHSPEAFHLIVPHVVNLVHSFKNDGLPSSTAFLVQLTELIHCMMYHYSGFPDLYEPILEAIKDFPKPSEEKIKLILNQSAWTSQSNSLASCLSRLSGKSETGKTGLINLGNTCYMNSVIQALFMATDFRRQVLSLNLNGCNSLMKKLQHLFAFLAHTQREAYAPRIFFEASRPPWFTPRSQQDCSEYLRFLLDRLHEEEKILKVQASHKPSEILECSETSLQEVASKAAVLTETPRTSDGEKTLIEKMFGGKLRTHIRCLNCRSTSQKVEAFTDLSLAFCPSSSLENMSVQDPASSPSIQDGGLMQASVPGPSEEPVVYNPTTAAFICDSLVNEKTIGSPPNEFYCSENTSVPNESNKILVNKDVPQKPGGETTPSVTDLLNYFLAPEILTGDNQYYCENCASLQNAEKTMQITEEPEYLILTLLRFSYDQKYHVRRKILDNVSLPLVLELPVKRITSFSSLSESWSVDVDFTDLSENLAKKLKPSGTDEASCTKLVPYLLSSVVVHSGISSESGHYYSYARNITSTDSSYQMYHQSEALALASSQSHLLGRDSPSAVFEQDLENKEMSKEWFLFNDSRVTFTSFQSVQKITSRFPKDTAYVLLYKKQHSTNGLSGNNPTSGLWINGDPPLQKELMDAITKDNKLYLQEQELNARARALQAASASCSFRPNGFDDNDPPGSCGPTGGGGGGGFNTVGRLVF

B1: usp_38_diff_out_5_80_613 (protein)
chain: SLLEEARRLAEEALKAEDLETFEELLKQLVETVRRAAEEALERGTLDETVRELSGILLELDKEVRKSSNKEKKKLAKEYLNQAVDVLAAAELRALEREAA
B2: usp_38_diff_out_5_164_606 (protein)
chain: MVEEALKRMEEIAKELEAKLKALLAEAKKNPAKLAEYEKQITDATNEALDELNEITTKALEANPEKADEILEHYDRVVTRMLTAYNAAKAELAALKKEAA
B3: usp_38_diff_out_5_91_618 (protein)
chain: AEARAEQIRLAEEAARLLEEAARRLEAGEDYTADVERAIALFRELAAALAGGDARQRRLSLTAAGLALALEELPRYSRELQIAMLRAHADVARAMAEELR
B4: usp_38_diff_out_5_91_623 (protein)
chain: AERREEAVRLAKEAAEYLKKAAELLEAGEDYTEEIKRAREALTRAAELLAKGNAREQRLALTAAGMAEALDELPRYSKELQIAMLKELADVAKELAEQLA
B5: usp_38_diff_out_9_42_629 (protein)
chain: RKELEERLLELIRETGEVLREAEEVLRELREVDPEAARRFRREVAELLDKIDDKLLKAQRLLLQDESKYPEAQAALDEAERLVEELRRLAEEWRRRLKER
B6: usp_38_diff_out_5_164_608 (protein)
chain: GVEEALEELRKIREELEKKLKELLEKAKENPEKLEEYKKEITKAMDEAIDKMNEITTRALEAHPERAEEILREYDEEVTKMLKEYNEVMEKLKKLEEEYK
B7: usp_38_diff_out_5_91_617 (protein)
chain: EEERRRLIELAEEAAELLKKAAELLEKGEDYTEAVKKAIELLKELAKLLAGGDSRERRLSLTAAGMAEALEELDKYPKELQIAMLKAMADVAKEMAEQLR
B8: usp_38_diff_out_5_91_616 (protein)
chain: EEERKKIIEKAEELARLLKEAAELLEKGEDYTENIKRAIKLAEELAKALAGGDARERRLSLTFAGLAEALKEIENYPKELQIAMLKAHADVAEEAAELLK
B9: usp_38_diff_out_5_164_610 (protein)
chain: GVEELLKEMEEIKKETLEKLDKLLEEAKKNPEKLDEYKKEINELTNEAIDKMNELTTEALELDPERAEEILRHYDEIMTELLTHKQKVLDEIEKLKKEKE
B10: usp_38_diff_out_9_172_624 (protein)
chain: DLESKRFKIQWLLADAIDLLQKIAKKADEENKKKLIEAAMLLLKASQLVVEGGDKEEILKLLEEAKKLVKELAKKDPKNKKELEEAIKLIEEAIKLVKEL
B11: usp_38_diff_out_5_91_621 (protein)
chain: EERRKELIKLAEEAAKLLEKAAELLEKGEDYTEAIKKAIELYKKLAEELKGGGPRERRLSLTAAGAAIALEELPKYSKELQIAMLKELADVTKELAEELK
B12: usp_38_diff_out_5_91_614 (protein)
chain: EERRKKLIEKAEEAAKKLEEAAKRLEAGEDYTKDIEEAIELYREIAAALADGDARERRLSLTAAGMALALEKLGEYPKDLQIAMLKAHADVAKEMAEQLK
B13: usp_38_diff_out_5_164_607 (protein)
chain: GVEEALKELEKTAEELKKKLKELLEEAKKNPEKLDEYKKKITEAVNEAIDKINEITTKALEAHPEQADEILRHYDEVVTEMLTEYNAALEELEKLKKEAA
B14: usp_38_diff_out_5_164_609 (protein)
chain: MVEEKLKEMEEIRDETIEKLDELLEEAKKNPEKLEEIKKEINELTEEAIDKMNELTTEALEADPERAEEILKHYDELMTELLTHKKEVLEEIEKLKKEKE
B15: usp_38_diff_out_5_91_615 (protein)
chain: EERRKELIKKAKEAAKKLKEAAELLEKGEDYTKEIEEAIKLYKELAEALAGGNARERRLSLTAAGAAIALEKLDEYPKELQIAMLKAHAEVTKQMAEELE
B16: usp_38_diff_out_5_164_612 (protein)
chain: AVEAIRAEFEAAADAALAELKALLAEAKADPSKVEEKLKEAEAVLDELLDLLVEATERVAEEDPSQVEAFLREADARLEELLGIIAEIRELARKVREAKA
B17: usp_38_diff_out_5_164_611 (protein)
chain: EVERIREEFEARADATLAALRALLAQARADPATARAALAQAEALVDDLADFYVEAVEEVNEADPSKVEEFLREASRRLEELSALVAELRALARAQAEAEA
B18: usp_38_diff_out_9_42_625 (protein)
chain: MKELEEKREETLKLIAEAGRYVDEVIERLAKLDPELARELRREAAEAHDKIVELTQEANKYYLAGEETKEEFLAKLDEIKKIVDELRKRAEELLAAAEAA
B19: usp_38_diff_out_5_91_622 (protein)
chain: EETRKEAVKLAKEAAEALKKAAELLEKGEDYTEELKKAYEALTKLAELLAKGDAREQRLALTAAGIAEALKELPRYPKELQIAMLKELADVAKELAEQLE

Target: T1, USP38, Q8NB14
Test: median log2 fold change of GCK-ALFA target abundance (FLAG IP / Myc IP barcode read proportion) (log2 ratio); each designed protein is fused to an ALFA-tag nanobody in HEK293 cells to bring the named protein to FLAG-tagged glucokinase (GCK); Myc marks an untargeted standard; higher = target protein stabilised (more abundant)
Settings: target protein: 3xFLAG-MCP-GCK-ALFA reporter; HEK293 landing pad (RPLP)
In short: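 An ALFA-nanobody-fused binder library was recombined into HEK293 landing-pad cells and induced with 2 μg mL^−1 doxycycline. Cells were transfected with a plasmid expressing a FLAG-tagged target and a Myc-tagged standard. After 48 h, lysates underwent anti-FLAG and anti-Myc immunoprecipitation, and circular RNA barcodes were reverse transcribed, amplified and sequenced. Target abundance is the per-binder median log2 ratio of FLAG to Myc barcode read proportions. Barcodes needed ≥10^−7 proportion in both replicates, binders ≥3 barcodes per replicate, and a 10^−6 pseudocount was added; the two replicates were pooled.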

Binder | median log2 fold change
B1 | -0.169
B2 | -0.164
B3 | 0.0905
B4 | 0.1
B5 | -0.63
B6 | 0.0441
B7 | 0.486
B8 | 0.153
B9 | -0.17
B10 | -0.076
B11 | 0.214
B12 | 0.105
B13 | -0.164
B14 | 0.206
B15 | 0.0701
B16 | -0.239
B17 | -0.198
B18 | 0.146
B19 | 0.0965
